From PubChem BioAssay (EPA / NIEHS)
Active and inactive are the calls of the source. The calls were made as follows: active = hit-call score of the fitted dose curve at least 0.9, where 1 is the maximum; inactive = score below 0.9.

Assay: ATG_TCF_b_cat_CIS: Attagene CIS-FACTORIAL HepG2 Assay for human T-Cell-Factor with beta-catenin (TCF/b-cat) (AID 2282965)
Details: HepG2 TCF/beta-catenin cis-reporter transcription, actives raise or lower the signal
Procedure: ATG_CIS is a cell-based, multiplexed-readout assay that uses HepG2, a human liver cell line, with measurements taken at 24 hours after chemical dosing in a 24-well plate.ATG_TCF_b_cat_CIS is one of 52 assay component(s) measured or calculated from the ATG_CIS assay. It is designed to make measurements of mRNA induction, a form of inducible reporter, as detected with fluorescence intensity signals by Reverse transcription polymerase chain reaction (RT-PCR) and Capillary electrophoresis technology.Data from the assay component ATG_TCF_b_cat_CIS was analyzed into 1 assay endpoint. This assay endpoint, ATG_TCF_b_cat_CIS, was analyzed with bidirectional fitting relative to DMSO as the negative control and baseline of activity. Using a type of inducible reporter, measures of mRNA for gain or loss-of-signal activity can be used to understand the reporter gene at the transcription factor-level as they relate to the gene TCF7 and TCF7L2 and LEF1 and TCF7L1. Furthermore, this assay endpoint can be referred to as a primary readout, because this assay has produced multiple assay endpoints where this one serves a reporter gene function. To generalize the intended target to other relatable targets, this assay endpoint is annotated to the dna binding intended target family, where the subfamily is HMG box protein.
Human liver HepG2 cells are transiently transfected with multiple reporter transcription units (MRTUs) in 6-well plates using FuGene 6 reagent (Roche; 3 ml FuGene/1 mg DNA). The MRTU constructs are regulated by a cis-regulating element (promoter). […] A major difference between the CIS and TRANS system is that in CIS activities of endogenous TFs are measured, whereas the TRANS assay evaluates changes in activities of exogenous, chimeric NR-Gal4 proteins. […] At the end of 24 hour incubation, total RNA was isolated using TriZol reagent (Invitrogen). The isolated RNA is then reverse-transcribed using oligo(dT) primer and Mo-MLV reverse transcriptase (Invitrogen) with DNAse I (Ambion) treatment for 30 min. The one-tenth of the produced cDNA was amplified by PCR using Taq DNA polymerase (Invitrogen) and two reporter sequence-specific primers. The PCR products were fluorescently labeled by primer extension with 6-arboxyfluorescein (6-FAM) 5'-labeled reporter sequence-specific primer (2 min at 95 C, 20 s at 68 C and 10 min at 72 C) and these products were digested with 5U of HpaI (New England Biolabs) for 2h at 37 C. The fragments were purified using Qiaquick PCR columns (Qiagen), analyzed on an ABI 3130xL genetic analyzer (Applied Biosystems) with peak positions identified by using a set of X-rhodamine (ROX)-labeled MapMarker1000 molecular weight standards (BioVentures). The raw capillary electrophoresis data was processed using Attagraph software (Attagene).

Q: With `COC(=O)/C=C/C(C)=C\C=C\C(C)=C\C=C\C=C(C)\C=C\C=C(C)\C=C\C(=O)O` as the compound, how does the outcome read?
A: inactive

Q: Which outcome does the source give for `Cn1c([N+](=O)[O-])cnc1COC(N)=O` here?
A: inactive

Q: Which outcome does the source give for `O=C(O)CCCCCCCCCC(=O)O` here?
A: inactive

Q: For `CCCC(=O)OCc1ccccc1`, which outcome is on record?
A: inactive

Q: For `CC(C)c1ccc(C#N)cc1`, which outcome is on record?
A: inactive

Q: Which outcome does the source give for `CCN(CC)c1ccc(C(=O)c2ccccc2C(=O)O)c(O)c1` here?
A: inactive

Q: With `O=c1cc(-c2ccccc2)oc2ccccc12` as the compound, how does the AC50 read?
A: 25.2 µM (active)

Q: For `Cc1cc(C)c(C(=O)O)c(C)c1`, which outcome is on record?
A: inactive

Q: With `O=C(Cl)c1cc(C(=O)Cl)cc(C(=O)Cl)c1` as the compound, how does the outcome read?
A: inactive

Q: For `CCc1ccc2c(c1)C(=O)c1ccccc1C2=O`, which outcome is on record?
A: inactive

Q: Which outcome does the source give for `CCCCCC/C=C/C=O` here?
A: inactive

Q: With `C=C(C)[C@H]1CC=C(C)CC1` as the compound, how does the outcome read?
A: inactive

Q: Which outcome does the source give for `O=C(O)CC(C(=O)O)C(CC(=O)O)C(=O)O` (stereo not given) here?
A: inactive

Q: For `COC(F)(F)C(F)(C(F)(F)F)C(F)(F)F`, which outcome is on record?
A: inactive

Q: Which outcome does the source give for `C=CCOCC(O)CCl` (stereo not given) here?
A: inactive

Q: Which outcome does the source give for `CCCCC/C=C\C/C=C\CCCCCCCC(=O)OC` here?
A: inactive

Q: For `CC1=CC[C@H](C(C)C)C=C1`, which outcome is on record?
A: inactive

Q: For `CC1=NN(c2cc(S(=O)(=O)O)ccc2Cl)C(=O)C1N=Nc1ccccc1` (stereo not given), which outcome is on record?
A: inactive

Q: Which AC50 does the source give for `CCOC(=O)c1ccccc1C(=C1C=C(Br)C(=O)C(Br)=C1)c1cc(Br)c(O)c(Br)c1` here?
A: 24.8 µM (active)

Q: With `OC1CCCC1` as the compound, how does the outcome read?
A: inactive

Q: With `CC(C)C(=O)C(C)C` as the compound, how does the AC50 read?
A: 61.5 µM (active)

Q: Which outcome does the source give for `CCOC(=O)NNc1nncc2ccccc12` here?
A: inactive

Q: With `C=C(C)CCO` as the compound, how does the outcome read?
A: inactive

Q: Which outcome does the source give for `O=C1CCCC1` here?
A: inactive

Q: For `CC(C)(C)C(=O)C=Cc1ccc(Cl)cc1`, which AC50 is on record?
A: 53.8 µM (active)

Q: For `CC(=O)Oc1ccc(C)cc1`, which outcome is on record?
A: inactive

Q: For `Cc1ccc([N+](=O)[O-])cc1S(=O)(=O)O`, which outcome is on record?
A: inactive

Q: With `CCN(Cc1cccc(S(=O)(=O)O)c1)c1ccc(C(=C2C=CC(=[N+](CC)Cc3cccc(S(=O)(=O)[O-])c3)C=C2)c2ccccc2)cc1` as the compound, how does the outcome read?
A: inactive

Q: Which outcome does the source give for `CCC(CC)C(=O)O` here?
A: inactive

Q: Which outcome does the source give for `c1ccc(CCCc2ccncc2)cc1` here?
A: inactive

Q: With `CO[Si](CCC1CCC2OC2C1)(OC)OC` (stereo not given) as the compound, how does the outcome read?
A: inactive

Q: With `CC(C)=CC1CC(C)CCO1` (stereo not given) as the compound, how does the outcome read?
A: inactive

Q: Which outcome does the source give for `CCCCCCCC(C)=O` here?
A: inactive

Q: For `N#CCc1ccc(Cl)cc1Cl`, which outcome is on record?
A: inactive

Q: With `COCCOCCOCCOCCOC` as the compound, how does the outcome read?
A: inactive

Q: With `C[Si](C)(C)O[Si](O)(O)O` as the compound, how does the outcome read?
A: inactive

Q: For `C=C(C)C(=O)OCC(C)C`, which outcome is on record?
A: inactive

Q: Which outcome does the source give for `CC(=O)c1ccc[nH]1` here?
A: inactive

Q: For `COc1ccc(-c2coc3cc(O)ccc3c2=O)cc1`, which outcome is on record?
A: inactive

Q: Which outcome does the source give for `Nc1ccc(Oc2ccc(N)c(N)c2)cc1` here?
A: inactive
